According to PubChem BioAssay AID463173 (ICCB-Longwood Screening Facility, Harvard Medical School, 2010):
Among all 52,000 compounds or so, about 4,300 (8.3%) were called active. Cut-off read from the data, not from the text of the source: active = survival mostly below about 52% (no sharp cut-off); inactive = mostly above about 56%. The sample as a whole holds a higher share of actives than the screen did.

These molecules were tested on DeltatarO mutant (assay: growth inhibition of S. aureus wild type versus tarO mutant, primary screen, teichoic acid synthesis inhibitors, RN4220, OD600 (AID 463173)). Conditions: OD600, 18 h, active compounds read low, screened at 18.75 µg/mL (by protocol).

Q: Which survival does the source give for CCOC(=O)c1cc2c(ccn2-c2ccc(F)cc2)n1CC(=O)c1ccc2c(c1)OCCO2 here?
A: 100% (inactive)

Q: Cc1cc(C)n2nc(NCc3ccccc3Cl)nc2n1 was tested. Which survival did it give?
A: 90% (inactive)

Q: Cc1cc(Nc2cccc(C(F)(F)F)c2)nc2ccc(NC(=O)Cc3ccc(Cl)cc3)cc12 was tested. Which survival did it give?
A: 101% (inactive)

Q: For Cc1cc2c(cc3c(SCc4ccccc4Cl)nnc(C)n32)o1, which survival is on record?
A: 49% (active)

Q: Which survival does the source give for CCc1ccccc1Nc1sc(C(=O)c2cccc(OC)c2)c(N)c1S(=O)(=O)c1ccccc1 here?
A: 72% (inactive)

Q: For COc1ccc(CCNS(=O)(=O)c2ccc(N3CCCCS3(=O)=O)cc2)cc1, which survival is on record?
A: 79% (inactive)

Q: Which survival does the source give for COc1cc(-c2cc(OC)c3c(C)oc(C)c3c(=O)c2)ccc1OC(=O)c1ccc(C)cc1 here?
A: 88% (inactive)

Q: With O=C(c1ccc(Cl)cc1)n1nc(-c2cccnc2)nc1NCc1ccc(F)cc1 as the molecule, how does the survival read?
A: 43% (active)

Q: Cn1c(=O)c2c(nc(NCCCCO)n2Cc2ccccc2Cl)n(C)c1=O was tested. Which survival did it give?
A: 63% (inactive)

Q: COc1ccc(NC(=O)c2ccco2)cc1NC(=O)c1c(OC)cccc1OC was tested. Which survival did it give?
A: 51% (inactive)

Q: For CC(C)(C)C1CCc2c(sc(NC(=O)c3ccccc3F)c2C(=O)N2CCCCC2)C1 (stereo unspecified), which survival is on record?
A: -5% (active)

Q: How did the survival turn out when Cn1c(=O)c2c(nc(SCC(=O)Nc3ccc(F)cc3F)n2Cc2ccccc2)n(C)c1=O was run?
A: 135% (inactive)

Q: COc1ccc(CCNC(=O)CSc2nc3nc(C)c(Cc4ccc(C)cc4)c(C)n3n2)cc1OC was tested. Which survival did it give?
A: 55% (inactive)

Q: For Nc1nc(N)nc(COc2ccccc2)n1, which survival is on record?
A: 102% (inactive)

Q: COc1ccc(C)cc1S(=O)(=O)Nc1cccc(-c2ccc(N3CCCC3)nn2)c1 was tested. Which survival did it give?
A: 78% (inactive)

Q: How did the survival turn out when O=C(CCSCc1ccc(Cl)cc1)NCCc1ccccc1 was run?
A: -5% (active)

Q: COc1cccc(NC(=O)C2CCCN2S(=O)(=O)c2ccc3nc(-c4ccccc4)[nH]c3c2)c1 (stereo unspecified) was tested. Which survival did it give?
A: 44% (active)

Q: For O=C(CSc1nccn1Cc1ccc(Cl)cc1)NC1CCCC1, which survival is on record?
A: 83% (inactive)

Q: For CCc1cc2c(cc3c(=O)n(CCCC(=O)NCc4cccc(Cl)c4)ncn32)s1, which survival is on record?
A: 67% (inactive)

Q: For Cc1ccc(-c2cn3cccc(C)c3n2)cc1NS(=O)(=O)c1ccccc1, which survival is on record?
A: 41% (active)

Q: Which survival does the source give for COc1ccccc1NC(=O)Cn1c(SCC(=O)N(C)c2ccccc2)nc2ccccc21 here?
A: 119% (inactive)

Q: Cc1cccc(-n2c(-c3ccco3)nc3c(cnn3-c3ccc(F)cc3)c2=O)c1 was tested. Which survival did it give?
A: 81% (inactive)

Q: Which survival does the source give for CCOc1ccc(N2CC(c3nc4ccccc4n3CCOc3ccccc3OC)CC2=O)cc1 (stereo unspecified) here?
A: 46% (inactive)

Q: With Cc1ccc2nc(N(CCCN(C)C)C(=O)c3ccc(Br)s3)sc2c1 as the molecule, how does the survival read?
A: 77% (inactive)

Q: How did the survival turn out when COc1cccc(NC(=O)C2CCCN(S(=O)(=O)c3c(C)nn(C)c3C)C2)c1 (stereo unspecified) was run?
A: 87% (inactive)

Q: How did the survival turn out when CCc1ccccc1NC(=O)CSc1nnc(-c2nonc2NC(C)=O)n1C was run?
A: 52% (inactive)

Q: How did the survival turn out when NC(=O)C1CCN(C(=O)C2CCN(S(=O)(=O)c3ccc(-n4cnnn4)cc3)CC2)CC1 was run?
A: 97% (inactive)

Q: CCOC(=O)c1ccc(NC(=O)Cc2noc3ccc(C)cc23)cc1 was tested. Which survival did it give?
A: 45% (active)

Q: Which survival does the source give for Cc1cc2c(cc1C)C(C)CC(C)(C)N2 (stereo unspecified) here?
A: 94% (inactive)

Q: With Cc1ccc(C)c(Nc2nc(-c3ccccc3)c3cc(Br)ccc3n2)c1 as the molecule, how does the survival read?
A: 43% (active)

Q: With Cc1cc(C)cc(OCCn2c(CCNC(=O)C3CCCCC3)nc3ccccc32)c1 as the molecule, how does the survival read?
A: 92% (inactive)
